Bioassay records: PubChem BioAssay, several laboratories
Sa RN4220 lethal = S. aureus RN4220 growth inhibition; inhibition, % (no concentration beside the values); OD600, 16 h; AID 1259311; actives 0.33% (n = 330,000); in the data active = inhibition above about 85%
BJeLR viability = BJeLR cell viability loss; inhibition, % (test concentration not listed); actives 0.17% (n = 300,000); BJeLR (HRASV12) viability, CellTiter-Glo ATP luminescence, 48 h; in the data active = inhibition above about 50%
Sa ugtP lethal = compounds lethal to S. aureus RN4220 ugtP deletion mutant | actives 0.54% (n = 330,000) | OD600 growth, 16 h | AID 1259309 | growth inhibition, % (test concentration not listed); in the data active = growth inhibition above about 68%
MazF activator = activators of E. coli MazEF toxin-antitoxin RNase; P0AE70; FAM/BHQ RNA-DNA oligo cleavage fluorescence, 5 h; activation, % at 20 µM; actives 0.32% (n = 350,000); AID 504720; in the data active = activation above about 50%
Target sequence (P0AE70 whole entry, looked up): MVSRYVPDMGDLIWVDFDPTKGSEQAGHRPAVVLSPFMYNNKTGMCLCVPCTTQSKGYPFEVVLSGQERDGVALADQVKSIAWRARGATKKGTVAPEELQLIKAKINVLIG
PriA SSB inh = K. pneumoniae PriA-SSBct interaction inhibition. AlphaScreen SSBct-PriA binding, biotinylated peptide. AID 1272365. inhibition, % at 33 µM. actives 0.6% (n = 430,000); in the data active = inhibition mostly above about 37%, no sharp cut-off; inactive = mostly below about 20%
Hits are given with their value. Only some compounds are listed: those with a hit (about 1.2% of all), similar ones and a draw of the others.

`COc1ccc(-c2ccc3c(c2)C2CC3CCN2Cc2ccc(OC(F)(F)F)cc2)cc1` (stereo unspecified) gave Sa RN4220 lethal inactive, Sa ugtP lethal 89, MazF activator inactive and PriA SSB inh inactive.
Screening O=[N+]([O-])c1cc2c(cc1C=Nn1c(-c3ccccc3)n[nH]c1=S)OCO2 returned Sa RN4220 lethal inactive, Sa ugtP lethal inactive and PriA SSB inh inactive.
Screening O=C(Nc1nnc(-c2ccc3c(c2)CCCC3)o1)c1ccc(Cl)cc1Cl returned Sa RN4220 lethal 99, BJeLR viability inactive, Sa ugtP lethal 100, MazF activator inactive and PriA SSB inh inactive.
For Cn1cccc1/C=C1\SC(=O)N(c2ccccc2)C1=O the results were BJeLR viability inactive, MazF activator 88 and PriA SSB inh inactive.
`COc1ccc(CCS(=O)(=O)Nc2ccc3c(c2)CCC(=O)N3)cc1` gave PriA SSB inh inactive.
For O=C(Nc1ccccc1Cl)ON=C1c2ccccc2-c2ccccc21 the results were Sa RN4220 lethal inactive, BJeLR viability inactive, Sa ugtP lethal 95.1, MazF activator inactive and PriA SSB inh inactive.
Screening COCCN1CCCc2ccc(NC(=O)c3ccc(Br)cc3)cc21 returned PriA SSB inh 61.
`Cc1cc(C)nc(NN=Cc2ccccc2OCC(=O)O)n1` gave Sa RN4220 lethal inactive, Sa ugtP lethal inactive and PriA SSB inh inactive.
`O=C(Cc1ccccc1Cl)NCCn1ccnc1-c1ncccn1` gave PriA SSB inh inactive.
`Clc1cc(-c2ccccc2)nc(-c2ccccc2)n1` gave Sa RN4220 lethal inactive, BJeLR viability inactive, Sa ugtP lethal inactive, MazF activator inactive and PriA SSB inh inactive.
Screening Cc1oncc1C(=O)NCCn1ccnc1-c1ncccn1 returned PriA SSB inh 46.0.
Screening CCc1ccc(N2C(=O)c3sc4nnc(-c5ccccc5)c(=O)n4c3C2=O)cc1 returned Sa RN4220 lethal inactive, BJeLR viability inactive, Sa ugtP lethal inactive, MazF activator inactive and PriA SSB inh inactive.
Screening CCOc1ccc(NC(=O)NCCNC(=O)c2ccc(NC(=O)C3CCCC3)cc2)cc1 returned PriA SSB inh inactive.
Screening NC(N)=NN=Cc1ccc(OCc2ccc(Cl)cc2Cl)cc1 returned Sa RN4220 lethal 100, Sa ugtP lethal 101 and PriA SSB inh inactive.
C=Cc1ccc(Cn2ccn(-c3cccc(Cl)c3C)c(=O)c2=O)cc1 was read as PriA SSB inh inactive.
For O=c1cc(CO)oc(CN2CCCC2)c1O the results were Sa RN4220 lethal inactive, BJeLR viability inactive, Sa ugtP lethal inactive, MazF activator inactive and PriA SSB inh inactive.
`Cc1cccc(C)c1N=Nc1ccc(O)c2ncccc12` gave PriA SSB inh inactive.
COC(=O)c1ccc(-n2c(C)cc(C(=O)CSc3nc(C)nc4sc5c(c34)CCCC5)c2C)cc1 was read as PriA SSB inh inactive.
Cc1ccc(C(=O)Nc2ccc(Br)cc2)cc1S(=O)(=O)Nc1ccccn1 was read as Sa RN4220 lethal inactive, BJeLR viability inactive, Sa ugtP lethal inactive, MazF activator 124.5 and PriA SSB inh inactive.
CC(=O)c1ccc(N2CCN(C(=O)c3cc4c(C)nc5ccccc5c4o3)CC2)cc1 was read as Sa RN4220 lethal inactive, BJeLR viability inactive, Sa ugtP lethal inactive, MazF activator 56 and PriA SSB inh inactive.
O=[N+]([O-])c1ccc(/C=C/c2ccc3ccccc3n2)cc1 was read as Sa RN4220 lethal inactive, BJeLR viability inactive, Sa ugtP lethal inactive, MazF activator inactive and PriA SSB inh inactive.
For CCn1c(CCCOc2ccc(Cl)cc2Cl)nnc1SCC(=O)Nc1cccc(F)c1 the results were Sa RN4220 lethal inactive, BJeLR viability inactive, Sa ugtP lethal inactive and MazF activator inactive.
Screening O=C(O)c1ccc(C=NNc2nc3ccccc3[nH]2)cc1 returned Sa RN4220 lethal inactive and Sa ugtP lethal inactive.
`O=C(O)C1Nc2c(Cl)cc(Cl)c(Cl)c2C2C=CCC12` (stereo unspecified) gave Sa RN4220 lethal inactive, BJeLR viability inactive, Sa ugtP lethal inactive, MazF activator inactive and PriA SSB inh inactive.
CCSc1nnc(N(CCC#N)CCC#N)s1 was read as Sa RN4220 lethal inactive, BJeLR viability inactive, Sa ugtP lethal inactive, MazF activator inactive and PriA SSB inh inactive.
`Cc1cc2cc(CNC(=S)NC(C)(C)C)ccc2n1C` gave PriA SSB inh inactive.
For O=c1cc(N=Nc2ccc(Cl)cc2)[nH]c(=O)[nH]1 the results were Sa RN4220 lethal 100, BJeLR viability inactive, Sa ugtP lethal 100, MazF activator inactive and PriA SSB inh inactive.
Screening CCc1nnc(NS(=O)(=O)c2ccc(NC(=S)NC(=O)c3ccncc3)cc2)s1 returned Sa RN4220 lethal inactive, BJeLR viability inactive, Sa ugtP lethal inactive, MazF activator inactive and PriA SSB inh inactive.
Cc1ccc(OCc2nc(C#N)c(N3CCCCC3)o2)cc1 was read as Sa RN4220 lethal inactive, BJeLR viability inactive, Sa ugtP lethal inactive, MazF activator inactive and PriA SSB inh 45.
CN(C)c1ccc(/C=C/c2ccc3ccccc3n2)cc1 was read as Sa RN4220 lethal inactive, BJeLR viability 71.3, Sa ugtP lethal inactive, MazF activator inactive and PriA SSB inh inactive.
Screening O=C(NCCCS(=O)(=O)N1CCN(c2ncccn2)CC1)c1ccc(S(=O)(=O)N2CCOCC2)cc1 returned PriA SSB inh inactive.
Screening CCc1ccc(C2=NNC(=Nc3cccc(S(=O)(=O)N(C)C)c3)SC2)cc1 returned Sa RN4220 lethal inactive, BJeLR viability inactive, Sa ugtP lethal inactive, MazF activator inactive and PriA SSB inh 42.
`COc1cc(OC)cc(C(=O)N2CCN(c3nccn3-c3cccc(Cl)c3)CC2)c1` gave PriA SSB inh 40.
`O=C(N/N=C/c1cccs1)c1cc(-c2ccc3ccccc3c2)n[nH]1` gave BJeLR viability inactive and MazF activator inactive.
CCc1ccc(CCC(=O)Nc2ncc(Cc3ccccc3Cl)s2)o1 was read as Sa RN4220 lethal inactive, BJeLR viability 57, Sa ugtP lethal inactive, MazF activator inactive and PriA SSB inh inactive.
For Cc1ccc(S(=O)(=O)N=C(Nc2nc(C)cc(C)n2)N2CCOCC2)cc1 the results were Sa RN4220 lethal inactive, Sa ugtP lethal inactive and PriA SSB inh inactive.
O=C(Nc1cccc2ccccc12)c1ccc(Cn2cc(Cl)cn2)cc1 was read as Sa RN4220 lethal inactive, BJeLR viability inactive, Sa ugtP lethal inactive, MazF activator inactive and PriA SSB inh inactive.
Screening O=C(Nc1nc(-c2csc(NC(=O)c3ccc4ccccc4c3)n2)cs1)c1ccc2ccccc2c1 returned PriA SSB inh inactive.
Cc1ccccc1OCCOCCN1CCCCCC1 was read as Sa RN4220 lethal inactive, BJeLR viability inactive, Sa ugtP lethal inactive, MazF activator inactive and PriA SSB inh inactive.
For CNC[C@H](CC1CCCCC1)NC[C@H](Cc1ccccc1)NCCC12CC3CC(CC(C3)C1)C2 the results were BJeLR viability 69, MazF activator inactive and PriA SSB inh inactive.
Screening COc1ccc(N(CC(=O)NC(C)C)C(=O)CCC(=O)Nc2ccccn2)cc1 returned Sa RN4220 lethal inactive, BJeLR viability inactive, Sa ugtP lethal inactive, MazF activator inactive and PriA SSB inh inactive.
